Sampled rows, rich in hits. Any-hit rate of the full collection: about 3.4%.
PLC-beta3 inh – PLC-beta3 (human) inhibition, primary screen. inhibition, % at 12.2 µM. actives 0.18% (n = 370,000). Purified PLC-beta3, fluorogenic substrate, fluorescence; in the data active means inhibition above about 11%
ADAM17 inh – ADAM17 inhibition, QFRET primary screen; actives 0.83% (n = 370,000); AID 720648; recombinant ADAM17, EDANS/DABCYL FRET peptide cleavage; inhibition, % at 6.95 µM;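 active means inhibition above the mean of compounds lying between control limits plus 3 SD, set per campaign, cut at about 8.5% in these data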
PLC-gamma1 inh – PLC-gamma1 (human) inhibition, primary screen; P19174; AID 720700; inhibition, % at 12.2 µM; actives 0.84% (n = 370,000); purified PLC-gamma1, fluorogenic substrate, fluorescence; in the data active means inhibition above about 9.5%
proKLK7 act – proKLK7 (human) activation, primary screen; P49862; purified proKLK7, EDANS-DABCYL substrate fluorescence; 100% is mature enzyme control, 0% vehicle; activation, % at 7 µM; actives 0.9% (n = 370,000);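 active means activation above the mean of all tested compounds plus 3 SD, computed per campaign excluding outliers beyond control limits, cut at about 13% in these data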
ADAM10 inh – ADAM10 inhibition, QFRET primary screen. O14672. recombinant ADAM10, EDANS/DABCYL FRET peptide cleavage, 3 h. inhibition, % at 7 µM. actives 0.62% (n = 370,000). AID 720582;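 active means inhibition above a per-campaign cutoff equal to the mean of compounds falling between control-based bounds plus 3 SD, cut at about 20% in these data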
Target sequence (O14672 214-748 limits assumed): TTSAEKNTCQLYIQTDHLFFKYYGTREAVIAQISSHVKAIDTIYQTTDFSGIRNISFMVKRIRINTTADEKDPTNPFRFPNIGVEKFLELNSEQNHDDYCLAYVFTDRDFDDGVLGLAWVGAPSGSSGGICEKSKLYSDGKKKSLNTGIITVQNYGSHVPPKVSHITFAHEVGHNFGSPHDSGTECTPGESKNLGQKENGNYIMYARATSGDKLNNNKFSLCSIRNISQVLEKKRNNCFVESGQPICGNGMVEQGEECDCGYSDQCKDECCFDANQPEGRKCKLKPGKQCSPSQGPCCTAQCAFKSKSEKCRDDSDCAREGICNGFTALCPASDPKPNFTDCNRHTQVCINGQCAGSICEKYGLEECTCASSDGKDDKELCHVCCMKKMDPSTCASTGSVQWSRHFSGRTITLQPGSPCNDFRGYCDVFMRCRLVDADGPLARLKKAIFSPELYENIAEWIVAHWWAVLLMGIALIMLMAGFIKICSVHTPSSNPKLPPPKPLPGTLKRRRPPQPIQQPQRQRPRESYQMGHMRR
sPLA2-III inh – Blocks human group III sPLA2 activity | Q9NZ20 | QFRET BODIPY PC-A2 liposome hydrolysis, fluorescence | inhibition, % at 12.2 µM | actives 0.56% (n = 370,000);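 active means inhibition above mean plus 3 SD of compounds lying within the high and low control bounds, cut at about 19% in these data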
ADAM10 confirm – confirmation of inhibitors of human ADAM10; actives 1% (n = 2,100); ADAM10 QFRET peptide cleavage, EDANS fluorescence; inhibition, % at 6.95 µM; shares compounds with ADAM10 inh;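 active means inhibition above about 20% chosen separately for each screening run, limit read from the data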
ADAM17 ctr – ADAM17 inhibition, counter-screen for ADAM10 exosite hits | inhibition, % at 6.95 µM | actives 0.5% (n = 2,100) | shares compounds with ADAM10 inh | ADAM17 QFRET peptide cleavage, EDANS fluorescence;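 active means mean triplicate inhibition above the solvent-only control wells' mean plus 3 SD, cut at about 12% in these data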
Hits are given with their value; n = inactive; x = no result shown.

SMILES	PLC-beta3 inh	ADAM17 inh	PLC-gamma1 inh	proKLK7 act	ADAM10 inh	sPLA2-III inh	ADAM10 confirm	ADAM17 ctr
CCOc1ccc(S(=O)(=O)n2cnc3ccccc32)cc1	n	n	n	n	64	n	n	n
Cc1ccccc1C(=O)NNC(=S)NC(=O)c1ccccc1	n	n	n	n	n	n	x	x
CC(C)NC(=O)c1c(CSc2ccccc2)noc1C(=O)NCc1ccccc1	n	n	n	n	81	n	n	n
Cc1ccc(/C=N/NC(=O)CSc2nnc(-c3ccccc3)n2-c2ccc(Cl)cc2)o1	n	n	n	n	26.5	n	n	n
CCOC(=O)[C@H]1[C@H]2COc3ccc(Cl)cc3[C@@H]2N2C(=O)c3cc(Br)ccc3NC(=O)[C@@]12C	n	n	n	n	23	n	n	n
CCc1cc2c(=O)c(-c3nc4ccccc4[nH]3)coc2c(CN2CCCCC2C)c1O (configuration not stated)	n	n	n	n	n	n	x	x
CCOC(=O)[C@@]12CCCC=C1N(CCc1ccc(Cl)cc1)C(=O)[C@H]2CC(=O)N1CCCC1	n	n	n	n	n	n	x	x
Cc1ccc(-n2c(SCC(=O)Nc3ccc(Oc4ccccc4)cc3)nnc2-c2ccco2)cc1	n	n	n	n	n	n	x	x
O=C(COc1ccc(-c2nnco2)cc1)Nc1c(F)cccc1F	n	n	n	n	84	n	n	n
COc1ccc2c(c1)C[C@]1(C)c3ccccc3C(=O)N(Cc3ccccc3)[C@H]21	n	n	n	n	26	n	n	n
COC(=O)c1cn[nH]c1NC(=S)Nc1ccccc1C	n	n	n	n	25.1	n	n	n
CCOc1ccc2[nH]c(=O)c(CN(CCCN3CCOCC3)Cc3nnnn3Cc3ccc(OC)cc3)cc2c1	n	n	n	n	n	n	x	x
O=C(OC1CC2CCC(C1)[N+]21CCCC1)C(O)(c1ccccc1)c1ccccc1 (configuration not stated)	n	n	n	n	n	n	x	x
Cc1ccc(C(=O)c2ccccc2C(=O)OCC(=O)Nc2cccc([N+](=O)[O-])c2)cc1	n	n	n	n	27	n	n	n
CCOC(=O)Cn1cc(CN2CCS(=O)(=O)N(Cc3ccc(OC)cc3)C(C(=O)OC)C2)nn1 (configuration not stated)	n	n	n	n	n	n	x	x
CCN(CC)c1ccc(NC(=O)COc2ccccc2C)cc1S(=O)(=O)Nc1ccccc1OC	n	n	n	n	20.6	n	n	n
Cc1[nH]c2ccccc2c1N=Nc1ccccc1F	n	n	n	n	29.8	n	n	n
C#CCN(C)S(=O)(=O)c1ccc(N2CCCC2)cc1Br	n	n	n	n	n	n	x	x
CCOc1ccc(OCCC(=O)OCC(=O)Nc2cc(S(=O)(=O)N3CCOCC3)ccc2C)cc1	n	n	n	n	68	n	n	n
CCOC(=O)c1c(C)oc2ccc(NS(=O)(=O)c3cccs3)cc12	n	n	n	n	21	n	n	n
CCOC(=O)[C@H]1[C@H]2COc3ccc(Br)cc3[C@H]2N2C(=O)CN(Cc3ccc(C)cc3)C(=O)[C@@]12C	n	n	n	n	20	n	n	n
COC(=O)CNC(=O)CNC1(C(=O)NCCc2c[nH]c3ccccc23)CCCCC1	n	n	n	x	n	n	x	x
COC(=O)[C@H](Cc1ccccc1)NP(=O)(OC)[C@@H](C)NC(=O)OCc1ccccc1 (some centres not stated)	n	n	n	n	n	n	x	x
Cc1ccc(Cn2c(=N)c(C(=O)NCCN3CCOCC3)cc3c(=O)n4ccccc4nc32)cc1	n	n	n	n	n	n	x	x
Cc1ccnc(NCc2cccc3ccccc23)c1	n	n	n	n	23.0	n	n	n
O=C(CN1CCN(c2ccccc2F)CC1)Nc1ccccc1F	n	n	n	n	n	n	x	x
OC(CON=C1c2ccccc2-c2ccccc21)CN1CCNCC1 (configuration not stated)	n	n	n	n	n	n	x	x
CCC(=O)c1cc2c(C)cc(=O)oc2c(C)c1O	n	n	n	n	n	n	x	x

Screening results deposited in PubChem BioAssay by The Scripps Research Institute Molecular Screening Center.
